Source: PubChem BioAssay (NCI)
Compounds without any hit were thinned out: in the full panel of roughly 79,000, 15% have a hit. Cut-off read from the data, not from the text of the source: active = growth inhibition above about 70%; inactive = the rest.

Columns and labels:
[1] = NCI Yeast Anticancer Drug Screen. Data for the rad50 strain (AID 155);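 note: 0% = growth of vehicle-only cultures of the same strain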; conditions: S. cerevisiae rad50 strain growth inhibition; at 50.0 µM; active compounds read high
How it was run: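 Inhibition values express reduced yeast growth in compound-treated cultures relative to vehicle-treated controls.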

[2] = NCI Yeast Anticancer Drug Screen. Data for the mec2-1 strain (AID 157); conditions: S. cerevisiae mec2-1 strain, at 50.0 µM, active compounds read high
How it was run: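 Growth inhibition is read against vehicle-treated controls after compound exposure of the mec2-1 yeast strain, which is defective in DNA damage repair or cell cycle control.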

[3] = NCI Yeast Anticancer Drug Screen. Data for the sgs1 mgt1 strain (AID 161);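 note: 0% = growth of cultures given vehicle only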; conditions: S. cerevisiae sgs1 mgt1 strain, at 50.0 µM, active compounds read high
How it was run: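 Percent growth inhibition was derived by comparing compound-exposed mutant yeast with vehicle-exposed cultures. The strain carries alterations in DNA damage repair.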

[4] = NCI Yeast Anticancer Drug Screen. Data for the cln2 rad14 strain (AID 165);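 note: 0% = growth equal to vehicle treated cultures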; conditions: S. cerevisiae cln2 rad14 strain, at 50.0 µM, active compounds read high
How it was run: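 Growth inhibition, relative to vehicle-treated controls, is the read-out. The test organism is a yeast strain with defined genetic alterations, cln2 rad14.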

[5] = NCI Yeast Anticancer Drug Screen. Data for the bub3 strain (AID 167); conditions: S. cerevisiae bub3 mutant strain, at 50.0 µM, active compounds read high
How it was run: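 Steps: expose the mutant yeast strain to compound; grow alongside vehicle-treated cultures; measure growth; express inhibition against the vehicle cultures.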

[6] = NCI Yeast Anticancer Drug Screen. Data for the mlh1 rad18 strain (AID 175); conditions: S. cerevisiae mlh1 rad18 strain growth inhibition; at 50.0 µM; active compounds read high
How it was run: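 Cells of a genetically altered yeast strain, deficient in DNA damage repair, were treated with compound. Their growth was then compared with that of vehicle-treated cultures to give inhibition.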

Measured: growth inhibition

CN(c1ccccc1)c1ncnc2c1ncn2C
inactive: [1] 2.65% | [2] -0.65% | [3] 1.75% | [4] -4.7% | [5] 29.9% | [6] 4.1%

COc1ccc2c(c1)CCc1c-2n[nH]c1-c1[nH]nc2c1CCc1cc(OC)ccc1-2
inactive: [1] 0.5% | [2] 0.35% | [3] -11.2% | [4] -5.55% | [5] -16.1% | [6] -5%

Cc1cc(C)c(CC(=O)O)c(C)c1
inactive: [1] 30.5% | [2] 6.3% | [3] 16.9% | [4] 12.3% | [5] 4.3% | [6] 10.4%

COc1cc(/C=C(\C#N)C(=O)c2ccccc2)ccc1OCc1ccccc1
inactive: [1] -1.1% | [2] -18.8% | [3] -15.2% | [4] 1.25% | [5] -26.7% | [6] -18%

N#Cc1ccc(OC(=O)Nc2ccc(Cl)c(Cl)c2)cc1
inactive: [1] -7.65% | [2] -4.4% | [3] 20.9% | [4] 8.35% | [5] 9.95% | [6] 5.8%

O=[N+]([O-])c1cccc(C(F)(F)F)c1
inactive: [1] -3.9% | [2] -12.1% | [3] -9.1% | [4] -23.9% | [5] 34.3% | [6] -9.85%

Cc1cc(=O)n(-c2ccc(F)cc2)[nH]1
inactive: [1] -5.15% | [2] -14.1% | [3] 22.1% | [4] 2.8% | [5] 50.6% | [6] 12.1%

CC[N+](C)(CC)CCO
inactive: [1] 13.7% | [2] -3.8% | [3] 4.4% | [4] 10.7% | [5] 2.9% | [6] 5.05%

O=C1C[C@H](c2ccccc2)[C@H](c2ccccc2)C1
inactive: [1] 24.2% | [2] 4.85% | [3] 10.4% | [4] -4.25% | [5] -5.55% | [6] 9.8%

CCOC(=O)c1[nH]c(C)c(C(C)=O)c1C
inactive: [1] -0.45% | [2] -22.5% | [3] 9% | [4] -10.5% | [5] -27% | [6] -8.15%

C=CCNc1ccccc1
inactive: [1] 31.2% | [2] 4.35% | [3] 7.55% | [4] -36.6% | [5] 17.6% | [6] 13.7%

CN(C)C(=O)Oc1cccc([N+](C)(C)C)c1
inactive: [1] -1.5% | [2] -8.2% | [3] 5.95% | [4] -60.9% | [5] 0.2% | [6] -5.35%

CC(C)(O)C#CC#CC(C)(C)O
inactive: [1] 30.9% | [2] 4.2% | [3] 5.4% | [4] 3.8% | [5] -41% | [6] -0.55%

O=S(=O)(O)c1cc(O)c2c(N=Cc3ccccc3O)c(S(=O)(=O)O)ccc2c1
inactive: [1] 5.15% | [2] -9.6% | [3] 6.55% | [4] -2.45% | [5] 17% | [6] 8.3%

CC1CCCCN1C(=S)Nc1ccc(S(=O)(=O)N2CCCCC2)cc1 (stereo not drawn)
inactive: [1] -18.6% | [2] -29.2% | [3] -5.75% | [4] -11.2% | [5] -19.1% | [6] -18.7%

O=C(CC(=O)c1ccccc1O)c1ccccc1
inactive: [1] 31.4% | [2] 43.1% | [3] 34.4% | [4] 40.5% | [5] 62.6% | [6] 39.9%

COc1cc(-c2ccc(NC(=O)NC3CC3)c(OC)c2)ccc1NC(=O)NC1CC1
inactive: [1] -26.9% | [2] -23.2% | [3] -24.1% | [4] 3.15% | [5] -25.2% | [6] -25.8%

Cc1ccc(N)cc1[N+](=O)[O-]
inactive: [1] 11.8% | [2] 2% | [3] 6.2% | [4] 18.2% | [5] 15.4% | [6] 15.8%

CC1CCCC(CC(N)=O)CC1 (stereo not drawn)
inactive: [1] 7.8% | [2] 1.05% | [3] 2.1% | [4] 1.3% | [5] 0.7% | [6] 4.2%

CCCOC(=O)C(O)c1ccccc1 (stereo not drawn)
inactive: [1] 16.2% | [2] -6.25% | [3] -5.5% | [4] -24.1% | [5] -13.2% | [6] 14.8%

CCC(C#N)(CC)c1ccccc1
inactive: [1] 16% | [2] 13.4% | [3] 11.1% | [4] 12.7% | [5] -3.2% | [6] 36.3%

CC(C)(C)n1nc(C2CC2)c(Br)c1NC(=O)c1ccccc1F
inactive: [1] -6.6% | [2] -12.2% | [3] 8.7% | [4] 3.25% | [5] 5.55% | [6] 10.9%

Cc1ccc(C)n1-c1ccsc1C(=O)NNC(=O)CCl
inactive: [1] -13.8% | [2] -17.8% | [3] 2.25% | [4] 22.9% | [5] -14.5% | [6] -3.85%

CC(=O)Nc1c(C)cc(C)cc1C
inactive: [1] 0.3% | [2] -0.35% | [3] -6.4% | [4] -11.8% | [5] 9.45% | [6] 0.1%

c1csc(-c2cc(-c3cc(-c4cccs4)[nH]n3)n[nH]2)c1
inactive: [1] 9.4% | [2] -11.2% | [3] 6.35% | [4] -2.7% | [5] -3.05% | [6] 2.6%

CCOC(=O)CCCS(C)(=O)=O
inactive: [1] -26.5% | [2] -19.6% | [3] -32% | [4] -17.9% | [5] -1.95% | [6] 7.3%

CCC(C)(O)c1ccc(C)cc1 (stereo not drawn)
inactive: [1] 26.5% | [2] 33% | [3] 31.8% | [4] -21.1% | [5] 19.6% | [6] 6.4%

Cc1c(O)cnc2nn(-c3ccccc3)c(=N)n12
inactive: [1] 19.5% | [2] 11.4% | [3] 35.7% | [4] 15.9% | [5] 15% | [6] 12.9%

O=c1[nH]nc(SC2CCCCC2)c(=O)[nH]1
inactive: [1] -12.1% | [2] -3.1% | [3] -11.9% | [4] -5.4% | [5] 4.85% | [6] -11.1%

O=C1Cc2cc(O)ccc2O1
inactive: [1] -13.4% | [2] -28.2% | [3] -48.6% | [4] -0.85% | [5] -32% | [6] -8.75%

CCOC(=O)C(CCC(C)C)C(=O)OCC
inactive: [1] -7.55% | [2] 7.85% | [3] -9.65% | [4] -53.4% | [5] 4.6% | [6] 2.6%

Cc1ccc(O)c(C(=O)c2ccccc2)c1
inactive: [1] 4.3% | [2] -16.7% | [3] 12.5% | [4] -8.8% | [5] -3.65% | [6] 14.7%

CC1(O)CCCCC1O (stereo not drawn)
inactive: [1] -8.1% | [2] -37.6% | [3] -8.3% | [4] -20.9% | [5] -13.8% | [6] -15.3%

COc1cc2nn(-c3ccccc3N)nc2cc1OC
inactive: [1] 19.4% | [2] 36.6% | [3] 48.2% | [4] 14.7% | [5] 52.2% | [6] 29.9%

COc1cc([C@@H]2c3cc4c(cc3[C@H](O)[C@H]3COC(=O)[C@H]23)OCO4)cc(OC)c1OC
inactive: [1] -4.8% | [2] -8.55% | [3] 9.05% | [4] 5.1% | [5] 3.6% | [6] 9%

O=c1[nH][nH]c(=O)c2cc([N+](=O)[O-])ccc12
inactive: [1] 32.9% | [2] 11.6% | [3] 1.7% | [4] -67.7% | [5] -15% | [6] 18.1%

N#CC(=Nc1cccc(F)c1)C1=C(O)c2ccccc2C1=O
inactive: [1] 11.6% | [2] -2.6% | [3] 22.4% | [4] 27.6% | [5] 20.5% | [6] 18.8%

OCCN(CCO)C(=S)S
inactive: [1] 2.15% | [2] -5.75% | [3] 1.1% | [4] -1.8% | [5] 4.95% | [6] -0.85%

CNS(=O)(=O)c1ccc(Cl)c(Cl)c1
inactive: [1] -43.2% | [2] -5.1% | [3] -13.5% | [4] -55% | [5] -25.4% | [6] -40.9%

COc1cc(C2NC(=O)C(C#N)=C(Nc3cccc(C)c3)S2)ccc1O (stereo not drawn)
inactive: [1] -2.7% | [2] -18.8% | [3] 13.4% | [4] 1% | [5] -6.15% | [6] -16.9%

CC1CC(O)CC(C)(C)C1 (stereo not drawn)
inactive: [1] 5.55% | [2] -10.1% | [3] 1.35% | [4] -25.4% | [5] 2.2% | [6] -4.25%

COc1cc2c3cc1Oc1c(OC)c(OC)cc4c1C(Cc1ccc(O)c(c1)Oc1ccc(cc1)CC3N(C)CC2)N(C)CC4 (stereo not drawn)
inactive: [1] 1.05% | [2] 0.55% | [3] 0.65% | [4] 6.9% | [5] 8.1% | [6] -89.8%

CCOC(=O)CCCC(=O)OCC
inactive: [1] 20.8% | [2] -8.1% | [3] 1.65% | [4] 7.7% | [5] 22.8% | [6] 19.6%
